A number with no mark means an inactive call. Records with an inconclusive call do not appear. Calls of active or inactive are those of the source. Calls come from the whole dose curve; as a rule, active = well fitted curve in the direction sought with a large enough effect; inconclusive = small, poorly fitted or top-dose-only effect, or another doubt; inactive = no such curve, though single readings can be large; an effect the other way counts as inactive or inconclusive.

For experiment [1], the target named is Nuclear receptor subfamily 1 group I member 3 (Homo sapiens) (UniProt Q14994). Briefly: Primary qHTS for antagonist of constitutive androstane receptor (CAR) against the NCATS DSHEA and TCM libraries (AID 1794836). Note: potency is the fitted concentration of half-maximal effect. In a few lines: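 HepG2 cells stably carrying hCAR and a CYP2B6 luciferase reporter (2,500 cells/well) attached for 5 h, then received compounds with 48 uM CITCO for 24 h at 37C. ONE-Glo luminescence read antagonism; CellTiter-Fluor (405/540 nm) gave viability.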

Experiment [2] in a line: Viability counterscreen for antagonist of constitutive androstane receptor (CAR) against the NCATS DSHEA and TCM libraries (AID 1794837).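 Note: compound exposure lasted 24 h before viability reading; 0% is about no effect.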 An outline of the steps:
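HepG2-CYP2B6-hCAR cells, 2,500/well, were exposed 24 hr at 37C to substances together with 48 uM CITCO (final). Viability was read as CellTiter-Fluor fluorescence (Ex/Em 405/540 nm) after 1 hr.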

A short description of experiment [3]: Viability counterscreen for agonist of constitutive androstane receptor (CAR) against the NCATS DSHEA and TCM libraries (AID 1794838).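 Note: HepG2 cells with CYP2B6 reporter and hCAR plus 0.75 µM PK11195 antagonist; 0% is about no effect.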 An outline of the steps:
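HepG2-CYP2B6-hCAR cells (2,500/well) treated 24 h at 37C with compounds plus 0.75 uM PK11195; viability read by CellTiter-Fluor fluorescence, Ex/Em 405/540 nm.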

Experiment [4] deals with Nuclear receptor subfamily 1 group I member 3 (Homo sapiens) (UniProt Q14994). As to the kind of experiment: Primary qHTS for agonist of constitutive androstane receptor (CAR) against the NCATS DSHEA and TCM libraries (AID 1794839).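 Note: HepG2 cells expressing human CAR with a CYP2B6 reporter plus PK11195 antagonist; 0% is about no effect.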 To be noted: Potency: CAR antagonist co-added at 0.75 µM unless noted. In a few lines:
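HepG2-CYP2B6-hCAR cells, 2,500/well, attached 5 h, then dosed with 0.75 µM PK11195 (final) for 24 h at 37 °C. Luciferase luminescence read (ONE-Glo); CellTiter-Fluor viability (Ex/Em 405/540 nm) in same wells; CITCO positive control.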
For orientation: Quantitative high-throughput screening tests each substance at several concentrations.

The nature of experiment [5]: HepG2 viability counterscreen (readout 2: ATP content) against the NCATS DSHEA and TCM libraries (AID 1794840). Note: 0% is about no effect. In a few lines:
(§1)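 HepG2 cells, 1,000/well, attached ~4 h, then exposed ~24 h at 37C to substances. Protease activity read by fluorescence of 25 uM GF-AFC (Ex/Em 380/510 nm) after 30 min; ATP then by CellTiter-Glo luminescence.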
On the technique in general: A counterscreen serves to expose hits that act by an unwanted route or on another target.

The nature of experiment [6]: HepG2 viability counterscreen (readout 1: protease activity) against the NCATS DSHEA and TCM libraries (AID 1794841).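 Note: cells exposed to compounds for about 24 h before the protease read; 0% is about no effect.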 An outline of the steps:
as §1

Experiment [7] has as its target Cytochrome P450 2D6 (Homo sapiens) (UniProt P10635). As to the kind of experiment: qHTS for inhibitors of CYP2D6 against the NCATS DSHEA and TCM libraries (AID 1919972). Note: % is set by controls: 0 for no effect and ±100 for the full control effect. An outline of the steps: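 qHTS, concentration–response format with most substances from 19.5 nM. CYP2D6 + pro-luciferin substrate, 15 min with compound, then 1x NADPH regen, 30–45 min RT dark. Glo detection 30 min, luminescence. Quinidine control.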

Experiment [8] deals with Cytochrome P450 2C19 (Homo sapiens) (UniProt P33261). Briefly: qHTS for inhibitors of CYP2C19 against the NCATS DSHEA and TCM libraries (AID 1919974). Note: potency is the fitted concentration of half-maximal effect. In a few lines: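 Substances were tested against enzyme with a pro-luciferin substrate; minus-enzyme wells served as background. After NADPH-initiated oxidation (30-45 min, RT), light was generated with P450-Glo reagent.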

A short description of experiment [9]: KB-3-1 P-gp reporter qHTS against the NCATS DSHEA and TCM libraries (AID 1919975). Note: 0% is about no effect. An outline of the steps: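 Parental KB-3-1 cells, 500 cells/well, in DMEM with 10% FBS, exposed 72 h at 37 C to compounds in concentration-response. Viability read by CellTiter-Glo luminescence after 30 min at room temperature.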
The target of experiment [10] is Cytochrome P450 1A2 (Homo sapiens) (UniProt P05177). Briefly: qHTS for inhibitors of CYPIA2 against the NCATS DSHEA and TCM libraries (AID 1919976). Note: series mostly up to about 37 µM; % is set by controls: 0 for no effect and ±100 for the full control effect. In a few lines:
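Luminescence read-out: pro-luciferin converted to D-luciferin by CYP1A2, detected with P450-Glo reagent after 30 min RT. Enzyme plus substrate got compounds for 15 min RT; NADPH regeneration solution (final 1x) started a 30-45 min reaction, light-protected.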

A short description of experiment [11]: KB-8-5-11 P-gp reporter qHTS against the NCATS DSHEA and TCM libraries (AID 1919977). Note: 0% is about no effect. An outline of the steps: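 P-gp-overexpressing KB-8-5-11 cells were screened in colchicine-free medium at 500 cells/well, as a titration series. Cells were exposed for 72 h at 37C. Viability was read by CellTiter-Glo luminescence after 30 min at room temperature.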
Experiment [12] in a line: qHTS Counterscreen for compound interference against the NCATS DSHEA and TCM libraries (AID 1919978).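 Note: compounds preincubated with 1 µM D-luciferin or buffer before detection reagent; % of control where 0% means no effect.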 Conditions: firefly luciferase detection reagent interference, luminescence. In a few lines: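 Firefly luciferase detection reagent was added after compounds (19.5 nM–39.8 uM final) had been incubated 15 min at room temperature with 1 uM D-luciferin or with 100 mM phosphate buffer alone. Luminescence was read after 30 min at room temperature.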

Experiment [13] can be described thus: Dual reporter qHTS for agonist of Pregnane X Receptor (hPXR) against the NCATS DSHEA and TCM libraries: Fluorescence readout (AID 1920058). Note: 0% is about no effect. An outline of the steps:
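Fluorescence read-out for cell viability: CellTiter-Fluor, 1 h at 37 °C, Ex/Em 405/540 nm. This followed ~24 h treatment of hPXR-Luc HepG2 cells with substances in agonist mode.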

Experiment [14] deals with Nuclear receptor subfamily 1 group I member 2 (Homo sapiens) (UniProt O75469). Briefly: Dual reporter qHTS for antagonist of Pregnane X Receptor (hPXR) against the NCATS DSHEA and TCM libraries: Luminescence Readout (AID 1920060).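 Note: HepG2 cells carrying hPXR luciferase reporter stimulated with rifampicin at 2 µM; 0% is about no effect.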 In a few lines: (§2)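 Antagonist mode: rifampicin 2 uM final co-added with compounds to hPXR-LucHepG2 cells for 24 h at 37C. Viability by CellTiter-Fluor, Ex/Em 405/540 nm, 1 h; reporter by ONE-Glo luminescence.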

A short description of experiment [15]: Dual reporter qHTS for antagonist of Pregnane X Receptor (hPXR) against the NCATS DSHEA and TCM libraries: Fluorescence Readout (AID 1920061). Note: 0% is about no effect. An outline of the steps: as §2

Chain of Nuclear receptor subfamily 1 group I member 3 (Homo sapiens) (Q14994 whole entry, looked up): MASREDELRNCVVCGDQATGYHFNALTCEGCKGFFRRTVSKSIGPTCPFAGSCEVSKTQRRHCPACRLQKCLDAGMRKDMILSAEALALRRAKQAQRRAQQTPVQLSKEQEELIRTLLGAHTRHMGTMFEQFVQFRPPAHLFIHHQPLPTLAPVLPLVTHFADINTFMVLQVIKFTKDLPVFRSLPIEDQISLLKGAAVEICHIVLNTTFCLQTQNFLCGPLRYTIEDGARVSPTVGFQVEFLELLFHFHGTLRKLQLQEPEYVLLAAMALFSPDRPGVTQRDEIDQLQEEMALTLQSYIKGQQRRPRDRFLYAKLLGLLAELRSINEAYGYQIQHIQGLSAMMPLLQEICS
Chain of Cytochrome P450 2C19 (Homo sapiens) (P33261 whole entry, looked up): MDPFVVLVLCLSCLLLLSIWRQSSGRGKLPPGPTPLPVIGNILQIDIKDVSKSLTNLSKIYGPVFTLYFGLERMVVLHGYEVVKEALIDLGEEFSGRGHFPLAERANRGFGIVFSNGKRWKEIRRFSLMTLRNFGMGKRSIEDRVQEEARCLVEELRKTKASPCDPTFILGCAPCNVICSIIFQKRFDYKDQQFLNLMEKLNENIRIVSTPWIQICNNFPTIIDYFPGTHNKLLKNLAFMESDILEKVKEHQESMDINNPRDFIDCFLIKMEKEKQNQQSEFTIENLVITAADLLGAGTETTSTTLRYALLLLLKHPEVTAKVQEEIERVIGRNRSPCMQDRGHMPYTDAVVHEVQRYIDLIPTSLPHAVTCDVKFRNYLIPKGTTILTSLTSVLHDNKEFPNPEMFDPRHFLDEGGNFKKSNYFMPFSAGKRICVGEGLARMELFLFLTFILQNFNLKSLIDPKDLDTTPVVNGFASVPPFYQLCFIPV
Chain of Nuclear receptor subfamily 1 group I member 2 (Homo sapiens) (O75469 whole entry, looked up): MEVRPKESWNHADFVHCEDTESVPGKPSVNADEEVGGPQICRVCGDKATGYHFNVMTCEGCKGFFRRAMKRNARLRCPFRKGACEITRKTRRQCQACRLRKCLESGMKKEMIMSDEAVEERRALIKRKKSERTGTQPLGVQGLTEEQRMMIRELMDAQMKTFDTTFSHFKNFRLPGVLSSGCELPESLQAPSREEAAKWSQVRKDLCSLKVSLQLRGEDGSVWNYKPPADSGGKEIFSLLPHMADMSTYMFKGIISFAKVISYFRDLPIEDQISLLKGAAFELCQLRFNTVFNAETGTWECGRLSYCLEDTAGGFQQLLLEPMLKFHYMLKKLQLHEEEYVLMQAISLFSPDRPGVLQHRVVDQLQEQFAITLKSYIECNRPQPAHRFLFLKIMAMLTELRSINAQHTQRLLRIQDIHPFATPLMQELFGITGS
Chain of Cytochrome P450 1A2 (Homo sapiens) (P05177 whole entry, looked up): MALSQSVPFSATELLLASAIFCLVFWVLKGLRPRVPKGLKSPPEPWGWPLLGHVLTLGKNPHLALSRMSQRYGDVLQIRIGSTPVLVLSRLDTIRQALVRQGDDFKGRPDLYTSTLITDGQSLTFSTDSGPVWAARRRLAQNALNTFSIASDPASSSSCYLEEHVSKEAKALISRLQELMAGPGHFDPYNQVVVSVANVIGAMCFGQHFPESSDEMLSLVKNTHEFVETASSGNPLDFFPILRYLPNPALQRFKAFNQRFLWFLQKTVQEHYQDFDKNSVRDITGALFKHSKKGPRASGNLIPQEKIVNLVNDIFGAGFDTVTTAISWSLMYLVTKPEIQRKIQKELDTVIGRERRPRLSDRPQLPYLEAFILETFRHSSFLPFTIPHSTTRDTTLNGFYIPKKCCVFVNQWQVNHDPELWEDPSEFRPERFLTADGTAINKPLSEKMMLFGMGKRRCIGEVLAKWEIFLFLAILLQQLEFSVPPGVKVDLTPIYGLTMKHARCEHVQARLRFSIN
Chain of Cytochrome P450 2D6 (Homo sapiens) (P10635 whole entry, looked up): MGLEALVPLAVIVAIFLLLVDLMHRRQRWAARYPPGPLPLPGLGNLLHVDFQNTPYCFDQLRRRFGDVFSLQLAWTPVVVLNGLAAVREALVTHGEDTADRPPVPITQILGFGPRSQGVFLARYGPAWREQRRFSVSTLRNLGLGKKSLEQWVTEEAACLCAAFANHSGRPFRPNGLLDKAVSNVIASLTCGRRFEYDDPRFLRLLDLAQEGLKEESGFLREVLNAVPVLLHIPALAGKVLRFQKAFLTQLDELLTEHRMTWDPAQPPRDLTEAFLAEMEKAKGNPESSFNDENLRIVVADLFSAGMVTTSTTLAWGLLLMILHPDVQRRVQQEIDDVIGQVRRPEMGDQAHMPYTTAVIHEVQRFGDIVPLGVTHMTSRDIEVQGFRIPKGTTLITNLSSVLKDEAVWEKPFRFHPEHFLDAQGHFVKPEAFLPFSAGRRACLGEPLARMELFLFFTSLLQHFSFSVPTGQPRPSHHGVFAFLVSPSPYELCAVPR

In the case of `CC[C@@H]1CN2CC[C@]3(C(=O)Nc4ccccc43)[C@@H]2C[C@@H]1/C(=C\OC)C(=O)OC`, the Potency is 3.98 µM (active) in experiment [1] and 11.2 µM (active) in [8]. Also, the call in [2], in experiment [3], in experiment [5], in experiment [6], in experiment [9] and in [13] was inactive. The compound was called inactive in [14] and in experiment [15]. Also, the Potency entry in experiment [4], in experiment [7], in experiment [10] and in [11] was “inactive” throughout. Besides, the max response in experiment [12] was -3.13%.

Values taken from PubChem BioAssay (NCATS).
